The panel holds about 79,000 compounds, 15% with a hit somewhere; the sample as a whole holds those more often. The source made the active and inactive calls. Cut-off read from the data, not from the text of the source: active = growth inhibition above about 70%; inactive = the rest.
Tests used:
[1] = NCI Yeast Anticancer Drug Screen. Data for the rad50 strain (AID 155);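 note: 0% = growth of vehicle-only cultures of the same strain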; details: S. cerevisiae rad50 strain growth inhibition, active compounds read high
Procedure, shortened: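 A DNA repair-deficient yeast mutant serves as the test organism; compound-induced growth inhibition is calculated against vehicle-treated cells.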

[2] = NCI Yeast Anticancer Drug Screen. Data for the mec2-1 strain (AID 157); details: S. cerevisiae mec2-1 strain, active compounds read high
Procedure, shortened: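 Cells of the genetically defined mec2-1 yeast strain are incubated with test compound. Inhibition of growth is calculated against vehicle-treated controls.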

[3] = NCI Yeast Anticancer Drug Screen. Data for the sgs1 mgt1 strain (AID 161);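 note: 0% = growth of cultures given vehicle only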; details: S. cerevisiae sgs1 mgt1 strain, active compounds read high
Procedure, shortened: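 Mutant yeast exposed to compound; growth scored against vehicle-only wells.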

[4] = NCI Yeast Anticancer Drug Screen. Data for the cln2 rad14 strain (AID 165);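 note: 0% = growth equal to vehicle treated cultures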; details: S. cerevisiae cln2 rad14 strain, active compounds read high
Procedure, shortened: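 The screen exposed genetically defined yeast (cln2 rad14) to test compounds and scored growth inhibition relative to vehicle-treated controls.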

[5] = NCI Yeast Anticancer Drug Screen. Data for the bub3 strain (AID 167); details: S. cerevisiae bub3 mutant strain, active compounds read high
Procedure, shortened: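 Inhibition values come from growth of compound-treated mutant yeast normalised to vehicle-treated controls.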

[6] = NCI Yeast Anticancer Drug Screen. Data for the mlh1 rad18 strain (AID 175); details: S. cerevisiae mlh1 rad18 strain growth inhibition, active compounds read high
Procedure, shortened: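 Compound-treated yeast growth, normalised to vehicle controls. Strain bears defined DNA repair mutations.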

[7] = at 5.0 µM (retest, dose inferred, filed as 0.5)
[8] = at 50.0 µM (retest, dose inferred, filed as 5.0)

| SMILES | growth inhibition [1, 7] | growth inhibition [1, 8] | growth inhibition ([1]; at 50.0 µM) | growth inhibition [2, 7] | growth inhibition [2, 8] | growth inhibition ([2]; at 50.0 µM) | growth inhibition [3, 7] | growth inhibition [3, 8] | growth inhibition ([3]; at 50.0 µM) | growth inhibition [4, 7] | growth inhibition [4, 8] | growth inhibition ([4]; at 50.0 µM) | growth inhibition [5, 7] | growth inhibition [5, 8] | growth inhibition ([5]; at 50.0 µM) | growth inhibition [6, 7] | growth inhibition [6, 8] | growth inhibition ([6]; at 50.0 µM) |
| --- | --- | --- | --- | --- | --- | --- | --- | --- | --- | --- | --- | --- | --- | --- | --- | --- | --- | --- |
| c1ccc2c(c1)oc1cc3ccncc3cc12 | 43% (inactive) | 96% (active) | 96.8% (active) | 11% (inactive) | 86% (active) | 86.3% (active) | 3% (inactive) | 83% (active) | 94.8% (active) | 9% (inactive) | 89% (active) | 92% (active) | 24% (inactive) | 94% (active) | 96% (active) | 14% (inactive) | 92% (active) | 95.2% (active) |
| CC1OC(CC(=O)O)Cc2c1c(O)c1c(O)cc(-c3cc(=O)c4c(=O)c5c(c(=O)c=4c3=O)CC(CC(=O)O)OC5C)c(O)c1c2O (centres undefined) | -3% (inactive) | 6% (inactive) | -7.4% (inactive) | 3% (inactive) | 2% (inactive) | 7.35% (inactive) | -1% (inactive) | 2% (inactive) | 54.4% (inactive) | 1% (inactive) | 29% (inactive) | -24.4% (inactive) | 22% (inactive) | 14% (inactive) | 11.3% (inactive) | 0% (inactive) | 2% (inactive) | 15.7% (inactive) |
| Cc1cc2nc3ccc(N)cc3oc-2cc1=[N+](C)C | 6% (inactive) | 95% (active) | 95.6% (active) | 14% (inactive) | 96% (active) | 92.8% (active) | -9% (inactive) | 91% (active) | 74% (active) | -12% (inactive) | 93% (active) | 81.5% (active) | -8% (inactive) | 94% (active) | 78.2% (active) | 7% (inactive) | 92% (active) | 3.8% (inactive) |
| S=C(C(=S)N1CCOCC1)N1CCOCC1 | 14% (inactive) | 16% (inactive) | 0.05% (inactive) | 12% (inactive) | 16% (inactive) | 26.1% (inactive) | 19% (inactive) | 27% (inactive) | 12.8% (inactive) | 15% (inactive) | 12% (inactive) | -16.8% (inactive) | 22% (inactive) | 23% (inactive) | 11.8% (inactive) | 16% (inactive) | 16% (inactive) | 7.95% (inactive) |
| O=C(O)c1ccccc1-c1c2cc(I)c(=O)c(I)c-2oc2c(I)c(O)c(I)cc12 | 20% (inactive) | 98% (active) | 98.9% (active) | 15% (inactive) | 99% (active) | 99.5% (active) | 12% (inactive) | 97% (active) | 99.2% (active) | 5% (inactive) | 98% (active) | 99% (active) | 2% (inactive) | 98% (active) | 98.9% (active) | 34% (inactive) | 99% (active) | 98.8% (active) |
| CCCC1CCCC1(CC(=O)c1ccccc1)C(=O)O (centres undefined) | 21% (inactive) | 52% (inactive) | 70.3% (active) | 19% (inactive) | 46% (inactive) | 64.8% (inactive) | 25% (inactive) | 47% (inactive) | 81.7% (active) | 24% (inactive) | 54% (inactive) | 82.3% (active) | 63% (inactive) | 76% (active) | 90.2% (active) | 47% (inactive) | 72% (active) | 82.5% (active) |
| Cc1cc(=O)n(-c2cc3cccccc-3n2)[nH]1 | -9% (inactive) | 96% (active) | 96.8% (active) | 2% (inactive) | 97% (active) | 71.6% (active) | 2% (inactive) | 98% (active) | 97.8% (active) | -11% (inactive) | 98% (active) | 70.3% (active) | -1% (inactive) | 95% (active) | 86.2% (active) | -1% (inactive) | 98% (active) | 96.2% (active) |
| Cc1cnc2cccc(Cl)c2c1Cl | 3% (inactive) | 27% (inactive) | 80.8% (active) | 17% (inactive) | 11% (inactive) | 28.4% (inactive) | 19% (inactive) | 6% (inactive) | 35.5% (inactive) | -42% (inactive) | 4% (inactive) | 34% (inactive) | -4% (inactive) | 14% (inactive) | 27% (inactive) | -15% (inactive) | 31% (inactive) | 20.6% (inactive) |
| CCOC(=O)Oc1ccc(C)cc1[N+](=O)[O-] | -1% (inactive) | 13% (inactive) | 67.6% (inactive) | -4% (inactive) | 1% (inactive) | 31.1% (inactive) | -1% (inactive) | 2% (inactive) | 47.5% (inactive) | 2% (inactive) | 12% (inactive) | 55.6% (inactive) | -1% (inactive) | 4% (inactive) | 23.6% (inactive) | -3% (inactive) | 20% (inactive) | 88.3% (active) |
| Cc1cc(O)c2c(c1)OC1(C)CCC3C(C)(C)CCCC34COC2C14 (centres undefined) | 18% (inactive) | 97% (active) | 89.5% (active) | 16% (inactive) | 98% (active) | 87.5% (active) | 17% (inactive) | 98% (active) | 90.6% (active) | 27% (inactive) | 98% (active) | 88.5% (active) | 6% (inactive) | 98% (active) | 85.5% (active) | 33% (inactive) | 97% (active) | 88.6% (active) |
| FC1(F)C2=C(SC3=C(S2)C(F)(F)C3(F)F)C1(F)F | 9% (inactive) | 99% (active) | 99.2% (active) | -4% (inactive) | 98% (active) | 70.5% (active) | 38% (inactive) | 100% (active) | 99.1% (active) | 6% (inactive) | 95% (active) | 74.9% (active) | -7% (inactive) | 95% (active) | 97.7% (active) | 19% (inactive) | 97% (active) | 97.7% (active) |
| Nc1ccc(C(=O)/C=C/c2ccccc2O)cc1 | -3% (inactive) | 37% (inactive) | -21.9% (inactive) | -5% (inactive) | 2% (inactive) | 28.1% (inactive) | 15% (inactive) | -1% (inactive) | -9% (inactive) | -19% (inactive) | -14% (inactive) | 2.4% (inactive) | -19% (inactive) | 23% (inactive) | -15.8% (inactive) | -6% (inactive) | -1% (inactive) | -1.15% (inactive) |
| CCCCCCCCCCCCCCCCCCOC(=O)C(N)CCCCN (centres undefined) | 2% (inactive) | 98% (active) | 98.3% (active) | -3% (inactive) | 97% (active) | 98.8% (active) | 3% (inactive) | 97% (active) | 50.5% (inactive) | -7% (inactive) | 87% (active) | 96.7% (active) | -7% (inactive) | 96% (active) | 98.2% (active) | -5% (inactive) | 96% (active) | 98.3% (active) |
| C=CNC(=O)Oc1ccccc1 | -128% (inactive) | -156% (inactive) | -9.95% (inactive) | -35% (inactive) | -59% (inactive) | 30.2% (inactive) | -47% (inactive) | -62% (inactive) | 12.7% (inactive) | -57% (inactive) | -73% (inactive) | 44% (inactive) | -64% (inactive) | -81% (inactive) | -3% (inactive) | -121% (inactive) | -130% (inactive) | 6.25% (inactive) |
| COc1cc(OC)c(OC)cc1/C=C\c1nccc2ccccc12 | 1% (inactive) | 51% (inactive) | 92.9% (active) | -3% (inactive) | 12% (inactive) | 92.5% (active) | -4% (inactive) | 23% (inactive) | 93.7% (active) | 4% (inactive) | 0% (inactive) | 65.4% (inactive) | -6% (inactive) | -6% (inactive) | 91.3% (active) | -3% (inactive) | 12% (inactive) | 94.2% (active) |
| C[C@H]1CC[C@@H]2[C@@H](C)[C@H]3[C@H](C[C@H]4[C@@H]5CC=C6C[C@@H](O)CC[C@]6(C)[C@H]5CC[C@]34C)N2C1 | 27% (inactive) | 98% (active) | 58% (inactive) | 28% (inactive) | 99% (active) | 93.5% (active) | 44% (inactive) | 99% (active) | 93.2% (active) | 28% (inactive) | 98% (active) | 91.2% (active) | 48% (inactive) | 99% (active) | 93% (active) | 56% (inactive) | 98% (active) | 86.6% (active) |
| CNC(=O)OCc1c(-c2ccccc2)c(-c2ccccc2)n(-c2ccc(OC)cc2)c1COC(=O)NC | 26% (inactive) | 96% (active) | 36.1% (inactive) | 18% (inactive) | 98% (active) | 78.3% (active) | 20% (inactive) | 98% (active) | 82.2% (active) | 26% (inactive) | 98% (active) | 84.9% (active) | 17% (inactive) | 99% (active) | 80% (active) | 23% (inactive) | 97% (active) | 91% (active) |
| CS/C(=N\C(=S)Nc1ccccc1)Nc1ccccc1 | 0% (inactive) | 95% (active) | 99.2% (active) | 25% (inactive) | 94% (active) | 99.4% (active) | 38% (inactive) | 97% (active) | 96.3% (active) | 22% (inactive) | 96% (active) | 97.3% (active) | 34% (inactive) | 98% (active) | 99% (active) | 22% (inactive) | 95% (active) | 98.1% (active) |

Source: PubChem BioAssay (NCI)
